# An excerpt weighted towards active compounds, which were near 1.2% of everything screened.
# AGP1 TOR yeast = alters AGP1-GFP fluorescence in TOR pathway yeast screen. S. cerevisiae AGP1-GFP multiplex flow cytometry, 3 h; GFP as percent of DMSO wells. GFP response vs DMSO, % at 10 µM. 320,000 compounds, 0.02% hits;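 active = GFP response relative to DMSO above a set limit, near screen average plus 3 SD, cut at about 150% in these data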;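 also: median GFP channel fluorescence of the gated AGP1 strain per well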
# MEP2 TOR yeast = yeast TOR pathway MEP2-GFP modulation | AID 2016 | 330,000 compounds, 0.51% hits | GFP response vs DMSO, % at 10 µM | S. cerevisiae MEP2-GFP strain, flow cytometry GFP, 3 h; 100% = DMSO control level;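 active = GFP response versus DMSO above a set limit, roughly screen mean plus 3 SD, cut at about 180% in these data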;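 also: median GFP fluorescence of the barcode-gated MEP2-GFP cells per well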
# RPL19A-GFP yeast = alters RPL19A-GFP fluorescence in TOR pathway yeast screen; S. cerevisiae RPL19A-GFP strain, flow cytometry, 3 h; hits give low values; percent response vs DMSO, % at 10 µM; 330,000 compounds, 0.3% hits; AID 2025;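 active = percent response vs DMSO below 50%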;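 also: median channel GFP fluorescence of the barcoded RPL19A-GFP strain; ratio of sample median GFP to plate DMSO average so 100% = DMSO; lower means less RPL19A-GFP as with rapamycin TOR inhibition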
# LAP4 TOR yeast = alters LAP4-GFP fluorescence in TOR pathway yeast screen. S. cerevisiae LAP4-GFP multiplex, flow cytometry GFP, 3 h; median GFP as percent of DMSO wells. GFP response vs DMSO, % at 10 µM. 320,000 compounds, 0.34% hits;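 active = GFP response vs DMSO above a set limit, about the screen mean plus 3 SD, cut at about 150% in these data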
# CIT2-GFP yeast = yeast TOR pathway CIT2-GFP modulation | AID 2029 | GFP response vs DMSO, % at 10 µM | S. cerevisiae CIT2-GFP strain, flow cytometry, 3 h; 100 means same as DMSO wells | 320,000 compounds, 0.065% hits;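 active = GFP response relative to DMSO above a set limit, near the screen mean plus 3 SD, cut at about 150% in these data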;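 also: ratio of well median GFP fluorescence to mean of DMSO wells on the plate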
# DSG3 Ab inh = inhibitors of pemphigus antibody binding to human desmoglein-3; DSG3-coupled beads, scFv-anti-DSG3-GFP binding, flow cytometry; hits give low values; binding (percent of control), % at 10 µM; 310,000 compounds, 0.48% hits; P32926;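 active = binding more than 3 SD below its plate's average and above zero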;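 also: hits lower antibody fragment binding to DSG3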
# Target sequence (P32926 whole entry, looked up, the tested form may be a part): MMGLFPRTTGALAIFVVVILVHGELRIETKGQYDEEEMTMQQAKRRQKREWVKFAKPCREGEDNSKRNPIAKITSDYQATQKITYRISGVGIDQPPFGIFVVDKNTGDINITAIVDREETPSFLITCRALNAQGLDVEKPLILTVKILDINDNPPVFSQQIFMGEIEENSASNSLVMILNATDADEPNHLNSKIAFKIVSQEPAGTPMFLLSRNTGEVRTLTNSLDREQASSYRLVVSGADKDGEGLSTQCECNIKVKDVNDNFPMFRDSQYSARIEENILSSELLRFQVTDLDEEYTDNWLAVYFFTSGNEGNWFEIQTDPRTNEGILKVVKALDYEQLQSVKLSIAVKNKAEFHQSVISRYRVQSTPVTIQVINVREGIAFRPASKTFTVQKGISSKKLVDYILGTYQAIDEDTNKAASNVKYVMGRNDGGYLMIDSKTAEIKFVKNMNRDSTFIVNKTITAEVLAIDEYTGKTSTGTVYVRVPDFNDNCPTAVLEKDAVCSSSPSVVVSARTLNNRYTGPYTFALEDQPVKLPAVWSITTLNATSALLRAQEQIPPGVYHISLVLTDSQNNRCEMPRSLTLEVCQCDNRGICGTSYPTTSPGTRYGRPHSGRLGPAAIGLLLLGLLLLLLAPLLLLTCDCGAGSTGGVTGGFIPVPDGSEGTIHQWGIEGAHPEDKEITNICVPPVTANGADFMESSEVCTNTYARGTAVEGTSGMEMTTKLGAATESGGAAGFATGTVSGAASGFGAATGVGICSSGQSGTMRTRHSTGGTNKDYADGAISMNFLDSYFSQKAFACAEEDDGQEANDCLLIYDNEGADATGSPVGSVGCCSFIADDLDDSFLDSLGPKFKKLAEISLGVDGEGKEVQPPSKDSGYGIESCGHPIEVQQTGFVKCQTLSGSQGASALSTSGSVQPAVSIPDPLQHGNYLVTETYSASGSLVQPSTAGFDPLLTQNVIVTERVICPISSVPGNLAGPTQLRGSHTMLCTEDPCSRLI
# LAP4-GFP pick2 = reconfirmed LAP4-GFP TOR pathway modulator in yeast | 590 compounds, 20% hits | GFP response vs DMSO, % at 10 µM | shares compounds with LAP4 TOR yeast | S. cerevisiae LAP4-GFP strain, flow cytometry GFP, 3 h;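 active = GFP signal as percent of the solvent control above about 150%, meaning raised reporter expression, limit read from the data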;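 also: ratio of well median GFP fluorescence to plate DMSO mean so 100% = DMSO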
# MEP2 cherry2 = reconfirmed MEP2-GFP TOR pathway modulator in yeast; shares compounds with LAP4 TOR yeast; S. cerevisiae MEP2-GFP strain, flow cytometry GFP, 3 h; GFP response vs DMSO, % at 10 µM; 590 compounds, 10% hits;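 active = GFP signal above 150% of the solvent control wells, that is a rise of more than half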;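 also: median channel GFP fluorescence of all gated yeast cells per well; ratio of median GFP to plate DMSO average so 100% = DMSO level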
# RPL19A GFP CP2 = reconfirmed modulator of RPL19A-GFP TOR reporter in yeast; 590 compounds, 3% hits; S. cerevisiae RPL19A-GFP strain, flow cytometry GFP, 3 h; hits give low values; 100% means same as DMSO wells; AID 2623; shares compounds with LAP4 TOR yeast; GFP response vs DMSO, % at 10 µM;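 active = under 65% GFP response relative to DMSO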;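 also: median GFP channel fluorescence per well over the all cells gate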
# CIT2 GFP CP2 = reconfirmed modulator of CIT2-GFP TOR reporter in yeast; S. cerevisiae CIT2-GFP strain, flow cytometry GFP, 3 h; DMSO control wells read 100%; shares compounds with LAP4 TOR yeast; AID 2624; 590 compounds, 8% hits; GFP response vs DMSO, % at 10 µM;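 active = GFP response vs DMSO above about 150%, limit read from the data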;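 also: median green fluorescence per well over all gated yeast cells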
# AGP1 GFP CP2 = yeast AGP1-GFP TOR reporter modulation, second cherry pick | shares compounds with LAP4 TOR yeast | 590 tested, under 10 active | percent response vs DMSO, % at 10 µM | AID 2643 | S. cerevisiae AGP1-GFP strain, flow cytometry GFP, 3 h;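 active = over 150 percent of DMSO response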;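 also: median GFP channel fluorescence over all cells without mother daughter split; sample median GFP divided by mean DMSO control so 100% equals DMSO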
# s288c autofluor = compound is autofluorescent in yeast s288c cells | shares compounds with LAP4 TOR yeast | S. cerevisiae s288c, 520 nm autofluorescence, flow cytometry, 3 h; hits give high values; zero means same as solvent-only cells | fluorescence change (kMESF span) at 33 µM | 610 tested, under 10 active;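 active = fluorescence span over the dose series, or activity score, above about 33, limit read from the data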
# Yeast autofl DR = counter-screen for autofluorescence of TOR hits in yeast s288c. shares compounds with LAP4 TOR yeast. S. cerevisiae s288c parental, compound autofluorescence, flow cytometry, 3 h. fluorescence change (span) at 33 µM. 110 tested, under 10 active. AID 488829;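 active = fluorescence change span, or the activity score built from it, above 25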
# TORC1 bypass gr = stops wildtype yeast growth while TORC1 bypass cells still grow; S. cerevisiae BY4741 spot growth rating, 48-72 h; hits give low values; shares compounds with LAP4 TOR yeast; growth rating (0-3) at 30 µM; 120 tested, under 10 active; AID 504456;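 active = growth rating at most 1 for wild type yeast while the TORC1 bypass strain still grows fully, rated 3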
# * = called active by the depositor; nt = not tested or not shown; + = active, no number; [ ] = another dose, or the depositor's remark.
SMILES,AGP1 TOR yeast,MEP2 TOR yeast,RPL19A-GFP yeast,LAP4 TOR yeast,CIT2-GFP yeast,DSG3 Ab inh,s288c autofluor,others
Cc1ccsc1/C=N/Nc1ncc(Cl)cc1Cl,77,110,nt,300*,79,109,1,
CC1CN(C(=O)Cn2cc(S(=O)(=O)CC(=O)N3CCOCC3)c3ccccc32)CC(C)O1 (configuration not stated),117,114,105,98,163*,110,nt,LAP4-GFP pick2=103;MEP2 cherry2=100;RPL19A GFP CP2=102;CIT2 GFP CP2=102;AGP1 GFP CP2=100
Cc1cc(N2CCN(S(=O)(=O)c3ccc(Br)cc3)CC2)n2ncnc2n1,28,142,50,85,84,110,nt,LAP4-GFP pick2=103;MEP2 cherry2=108;RPL19A GFP CP2=98;CIT2 GFP CP2=103;AGP1 GFP CP2=96
Cc1ccc(C(=O)/C=C\C(=O)c2ccc(C)cc2)cc1,84,89,97,168*,67,98,nt,LAP4-GFP pick2=120;MEP2 cherry2=113;RPL19A GFP CP2=102;CIT2 GFP CP2=136;AGP1 GFP CP2=99
O=C(O)c1ccccc1-c1ccccc1C(=O)Nc1ccc2c(c1)C(O)c1ccccc1-2 (configuration not stated),nt,nt,nt,nt,nt,107,nt,
Cn1ncc(S(=O)(=O)Cc2ccccc2)c(Cl)c1=O,101,94,100,161*,93,98,0.2,Yeast autofl DR=0.84;TORC1 bypass gr=3
CCc1ccc2nc(N3C(=O)C(O)=C(C(=O)c4ccco4)C3c3cccs3)sc2c1 (configuration not stated),104,105,103,105,102,289,nt,
COc1ccc(/C=N/NC(=O)c2nn(-c3ccccc3)c(=O)c3c(N)scc23)cc1,96,100,96,102,95,nt,nt,
O=C(CSC1=NS(=O)(=O)c2ccccc21)Nc1ccccc1,65,90,59,116,68,98,0.5,LAP4-GFP pick2=113;MEP2 cherry2=124;RPL19A GFP CP2=62*;CIT2 GFP CP2=115;AGP1 GFP CP2=72
O=Cc1c(NCc2ccc(F)cc2)c2ccccc2[nH]c1=O,95,101,99,88,106,103,nt,
Cc1cc(C2CCCCC2)n(O)c(=O)c1,84,91,100,192*,61,98,0,LAP4-GFP pick2=187*;MEP2 cherry2=121;RPL19A GFP CP2=104;CIT2 GFP CP2=74;AGP1 GFP CP2=113
O=C(/C=C/c1ccccc1[N+](=O)[O-])OCC(=O)N1CCN(c2ccccc2)CC1,nt,nt,nt,nt,nt,100,nt,
O=[N+]([O-])c1ccc(O)c2ncccc12,106,105,97,313*,82,105,1.3,LAP4-GFP pick2=275*;MEP2 cherry2=159*;RPL19A GFP CP2=100;CIT2 GFP CP2=120;AGP1 GFP CP2=129;Yeast autofl DR=0.73;TORC1 bypass gr=3
CCC(=O)NC(=S)NNC(=O)c1ccc(OC)cc1,114,103,99,105,104,99,nt,
COc1ccc(C(=O)NC(=S)NNC(=O)c2cnccn2)cc1OC,79,105,97,155*[may fluoresce green],95,118,0.51,LAP4-GFP pick2=168*;MEP2 cherry2=155*;RPL19A GFP CP2=103;CIT2 GFP CP2=127;AGP1 GFP CP2=90
Cc1ccc(C(=O)NNC(=S)NC(=O)COc2ccccc2)cc1,91,130,101,275*,97,125,-5.3,Yeast autofl DR=0.68;TORC1 bypass gr=3
CCN(CC)C(=S)SSC(=S)N(CC)CC,76,110,89,187*,68,106,0.4,LAP4-GFP pick2=181*;MEP2 cherry2=131;RPL19A GFP CP2=93;CIT2 GFP CP2=110;AGP1 GFP CP2=99
C#CCOCCOCCOCCNc1nc(N2CCN(C(=O)CCCCCCCCCCNC(=O)[C@H](CCCCN)n3cc(CCO)nn3)CC2)nc(N2CCN(C(=O)CCCCCCCCCCNC(=O)[C@H](CCCCN)n3cc(C[C@@H](C)CC)nn3)CC2)n1,100,105,76,161*,101,nt,0.31,LAP4-GFP pick2=119;MEP2 cherry2=152*;RPL19A GFP CP2=94;CIT2 GFP CP2=111;AGP1 GFP CP2=110
CC(C)[C@H](NS(=O)(=O)c1ccc2c(c1)OCCO2)C(=O)OCC(=O)Nc1cc(Cl)ccc1Cl,98,102,103,89,103,96,nt,
Cc1ccc(NC(=O)COc2cccnc2[N+](=O)[O-])cc1S(=O)(=O)N1CCCCC1,98,102,102,87,99,nt,nt,
Cc1cccc(C(=O)NCC(=O)N2CCC2)c1,447*,+,403,+,+,101,nt,LAP4-GFP pick2=100;MEP2 cherry2=100;RPL19A GFP CP2=99;CIT2 GFP CP2=104;AGP1 GFP CP2=99
COc1ccc(C(CNC(=O)C(=O)Nc2ccc3c(c2)OCO3)N2CCN(C)CC2)cc1 (configuration not stated),87,103,88,103,91,102,nt,
CCCCN(CC)CCNC(=O)c1cc2cc3ccc(Cl)cc3nc2o1,96,97,98,86,97,102,nt,
Fc1ccc(C(c2nnnn2Cc2cccs2)N2CCN(C3CCCC3)CC2)cc1 (configuration not stated),98,104,99,91,96,100,nt,
O=C1N(c2ccccc2C(F)(F)F)O[C@]1(c1ccccc1)C1CCCC1,91,91,99,90,103,103,-0.1,LAP4-GFP pick2=111;MEP2 cherry2=113;RPL19A GFP CP2=101;CIT2 GFP CP2=107;AGP1 GFP CP2=106
SMILES,AGP1 TOR yeast,MEP2 TOR yeast,RPL19A-GFP yeast,LAP4 TOR yeast,CIT2-GFP yeast,DSG3 Ab inh,s288c autofluor,others
COc1ccccc1N1C(=O)c2ccc(C(=O)Nc3ccc(C(=O)O)cc3)cc2C1=O,101,105,104,87,101,100,nt,
COc1ccc(CN2CCC[C@]3(N[C@H](c4ccccc4)[C@@H]4C(=O)N(Cc5ccccc5)C(=O)[C@@H]43)C2=O)cc1,nt,nt,nt,nt,nt,108,nt,
COc1ccc(Cc2nnc(NC(C)=O)s2)cc1,96,97,98,92,98,102,nt,
CCOc1cccc2sc(N(CCN(C)C)C(=O)/C=C/c3cccs3)nc12,103,100,106,99,109,100,nt,
CCOc1ccccc1/C=c1\sc2ncnn2c1=O,66,87,97,275*,68,113,0.91,LAP4-GFP pick2=226*;MEP2 cherry2=112;RPL19A GFP CP2=108;CIT2 GFP CP2=110;AGP1 GFP CP2=89
Cc1nn(Cc2ccc([N+](=O)[O-])cc2)c(=O)n1-c1ccc(Cl)cc1,107,115,112,110,99,111,nt,
Oc1ccc(CNc2ccccc2)c2cccnc12,99,105,95,78,102,95,0.4,LAP4-GFP pick2=103;MEP2 cherry2=124;RPL19A GFP CP2=105;CIT2 GFP CP2=121;AGP1 GFP CP2=103
O=[N+]([O-])c1cc(Cl)c2cccnc2c1O,127,120,101,202*,102,101,0.31,Yeast autofl DR=0.57;TORC1 bypass gr=3
CC1CCCN(S(=O)(=O)c2ccc3c(c2)OCCO3)C1 (configuration not stated),nt,nt,nt,nt,nt,105,nt,
CC(C)c1cc(-c2cc(C(=O)NCc3ccccc3)on2)nc(NC2CCCC2)n1,80,92,94,156*,78,87,nt,LAP4-GFP pick2=125;MEP2 cherry2=119;RPL19A GFP CP2=98;CIT2 GFP CP2=110;AGP1 GFP CP2=100
